This is part of a sample that, as a whole, favours compounds with a hit. Of some 79,000 tested, about 15% had one in any assay. Values without a mark were called inactive. The source made the active and inactive calls. Rule as the data show it: active = growth inhibition above about 70%; inactive = the rest.
Tests used:
[1] = NCI Yeast Anticancer Drug Screen. Data for the rad50 strain (AID 155);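 also: 0% = growth of vehicle-only cultures of the same strain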; settings: S. cerevisiae rad50 strain growth inhibition; at 50.0 µM; hits give high values
How it was run: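 Yeast carrying a defined DNA repair defect were exposed to test compounds, and growth was compared with vehicle-treated controls to give percent inhibition.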

[2] = NCI Yeast Anticancer Drug Screen. Data for the mec2-1 strain (AID 157); settings: S. cerevisiae mec2-1 strain, at 50.0 µM, hits give high values
How it was run: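 Growth inhibition is read against vehicle-treated controls after compound exposure of the mec2-1 yeast strain, which is defective in DNA damage repair or cell cycle control.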

[3] = NCI Yeast Anticancer Drug Screen. Data for the sgs1 mgt1 strain (AID 161);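 also: 0% = growth of cultures given vehicle only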; settings: S. cerevisiae sgs1 mgt1 strain, at 50.0 µM, hits give high values
How it was run: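 Compounds are added to genetically altered yeast, and growth is compared with cultures given vehicle alone to give percent inhibition.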

[4] = NCI Yeast Anticancer Drug Screen. Data for the cln2 rad14 strain (AID 165);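 also: 0% = growth equal to vehicle treated cultures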; settings: S. cerevisiae cln2 rad14 strain, at 50.0 µM, hits give high values
How it was run: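 Growth inhibition, relative to vehicle-treated controls, is the read-out. The test organism is a yeast strain with defined genetic alterations, cln2 rad14.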

[5] = NCI Yeast Anticancer Drug Screen. Data for the bub3 strain (AID 167); settings: S. cerevisiae bub3 mutant strain, at 50.0 µM, hits give high values
How it was run: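 Compounds were applied to a genetically altered yeast strain carrying a cell-cycle control defect. Growth inhibition was scored against vehicle-treated controls.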

[6] = NCI Yeast Anticancer Drug Screen. Data for the mlh1 rad18 strain (AID 175); settings: S. cerevisiae mlh1 rad18 strain growth inhibition; at 50.0 µM; hits give high values
How it was run: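 Cells of a genetically altered yeast strain, deficient in DNA damage repair, were treated with compound. Their growth was then compared with that of vehicle-treated cultures to give inhibition.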

Row | SMILES | growth inhibition [1] | growth inhibition [2] | growth inhibition [3] | growth inhibition [4] | growth inhibition [5] | growth inhibition [6]
1 | CCOC(=O)N[N+]12CCN(CC1)CC2 | 0.45% | -2.65% | 1.95% | -12.9% | -1.2% | -11.1%
2 | CC(C)=C=CP(=O)(O)c1ccccc1 | -25.1% | -24.1% | -15.7% | 31.9% | -14.3% | 4.45%
3 | C/C=C1/C[C@@H](C)[C@@](C)(O)C(=O)OCC2=CC[N+]3([O-])CC[C@@H](OC1=O)[C@@H]23 (stereo not given in full) | -0.9% | -17.4% | -3.4% | 10.7% | -15.9% | -53.6%
4 | CN1CCCC(C(=O)c2ccccc2)C1 (stereo not given) | 0.45% | -5.1% | -0.3% | -18.9% | -4.95% | 3.75%
5 | COc1cc2c(cc1OC)-c1c3c(cc4c1[C@H](C2)N(C)CC4)OCO3 | -5% | -7.7% | -19.8% | 6.75% | -14.2% | -25.5%
6 | COC(=O)c1cncn1C(C)c1cccc2ccccc12 (stereo not given) | 90.7% (active) | 91% (active) | 79.2% (active) | 59% | 88.2% (active) | 89.3% (active)
7 | O=C(CC(=O)C(F)(F)F)c1cccs1.O=C(CC(=O)C(F)(F)F)c1cccs1.O=C(CC(=O)C(F)(F)F)c1cccs1.[Tb] | -5% | 20.6% | 24.6% | -27.5% | -1.5% | 28.2%
8 | Cc1cc(C(C)(C)C)ccc1O | 27.4% | -4.1% | 8.95% | 4.6% | 28.2% | 22%
9 | C[C@]12CCC(=O)C[C@@H]1CC[C@@H]1[C@@H]2CC[C@]2(C)[C@@H]3OCCC[C@H]3C[C@@H]12 | 22.4% | -0.5% | 46.5% | 14.7% | 19.1% | 39.2%
10 | [C-]#[O+].[C-]#[O+].[C-]#[O+].[C-]#[O+].[Cr].c1ccc([As](CC[As](c2ccccc2)c2ccccc2)c2ccccc2)cc1 | 22.9% | 21.4% | 8% | 6.65% | 36.2% | 29.1%
11 | CC(C)OP(=O)(OC(C)C)C(N(C)C)P(=O)(OC(C)C)OC(C)C.[Cl][Sn]([Cl])([Cl])[c]1ccccc1 | -10.9% | -10.2% | 2.1% | 28.8% | 7.85% | 1.5%
12 | O=C(O)C1CCCN1[N+](=O)[O-] (stereo not given) | -21.7% | -5.95% | -5.15% | -12.9% | -5.55% | -8.15%
13 | CCC[CH2][Sn]([CH2]CCC)([CH2]CCC)[CH2]CCNCCCN(C)C | 99.3% (active) | 99.7% (active) | 99.5% (active) | 99% (active) | 98.8% (active) | 99.2% (active)
14 | O=P(NCCCl)(NCCCl)Oc1ccccc1 | -19.5% | -0.5% | -18.8% | -16.1% | -7.25% | -13.1%
15 | CN(C)P(=S)(CCPc1ccccc1)N(C)C (stereo not given) | -13.5% | -23.6% | -12.8% | 2.95% | -5.75% | -5.8%
16 | O=C1/C(=C\c2ccccc2)C2OCC=C3CN4CCC56c7ccccc7N1C5C2C3CC46 (stereo not given) | -18.6% | -33.1% | -3.9% | -3.25% | -19.9% | -9.05%
17 | CCCOP1(=O)C=C(C)C(Cl)=C(C)C1 (stereo not given) | 33.5% | -4.6% | 20% | -1.45% | -14.7% | 34.8%
18 | CO[C@@]12[C@H](COC(N)=O)C3=C(C(=O)C(C)=C(NCCO)C3=O)N1C[C@@H]1N[C@@H]12 | 3.75% | -27.1% | 21.1% | -0.4% | 7.35% | -7.45%
19 | O=C(NC1=NN(Cc2ccccc2)C(=O)C1)c1ccc(S(=O)(=O)F)cc1 | -0.35% | -14.9% | 19.6% | 9.55% | 9.8% | 11.6%
20 | N#CC1(c2ccccc2)CCNCC1 | -2.2% | -33.5% | -3.15% | 1.05% | -0.5% | -17.8%

Row | SMILES | growth inhibition [1] | growth inhibition [2] | growth inhibition [3] | growth inhibition [4] | growth inhibition [5] | growth inhibition [6]
21 | C#[C][Sn]([CH2]CCC)([CH2]CCC)[CH2]CCC | 99% (active) | 99.5% (active) | 99.2% (active) | 99.1% (active) | 99.3% (active) | 99.2% (active)
22 | O=C(c1ccc(Cl)cc1)N1CCOCC1 | -4.45% | -15.2% | -7.6% | -29.4% | -53% | -7.95%
23 | CN(C)C(=O)Sc1c(Cl)cc(Cl)cc1S(=O)(=O)F | 43.1% | 6.9% | 56% | 32.6% | -3.2% | 20.6%
24 | CCCCCCCCCCCCCCCC(=O)[O][Hg][c]1ccccc1 | 97.6% (active) | 96.7% (active) | 99% (active) | 98.1% (active) | 99.2% (active) | 98.8% (active)
25 | O=P(N=C=S)(N=C=S)N=C=S | 5.45% | 6.6% | 9.4% | -11.6% | 0.4% | -12.8%
26 | C=C1C(=O)OC2CC3(C)OC3C3OC3C3=CC(OC3=O)C12 (stereo not given) | 18.9% | 34.7% | 57.1% | 29.6% | 41.4% | 38.1%
27 | OCC(Br)CBr (stereo not given) | 40.9% | 0.35% | -3.6% | -62.6% | -11.7% | -4.5%
28 | FC(F)(F)C(OP(OC(C(F)(F)F)C(F)(F)F)OC(C(F)(F)F)C(F)(F)F)C(F)(F)F | 27.4% | 8.95% | 2.6% | 1.55% | -4.9% | 28.1%
29 | Nc1nc(N)c(N)c(N)n1 | 3.05% | 1.8% | 14.6% | -3.05% | -3.05% | 34.2%
30 | C1CCC(N([P-]P([P-]N(C2CCCCC2)C2CCCCC2)N(C2CCCCC2)C2CCCCC2)C2CCCCC2)CC1.[C-]#[O+].[C-]#[O+].[C-]#[O+].[C-]#[O+].[C-]#[O+].[C-]#[O+].[Fe].[Fe] (stereo not given) | -20.7% | -28.1% | -23.2% | -8.1% | 2.2% | -24.4%
31 | CC(=O)c1ccccc1N=Nc1ccc(N(CCCl)CCCl)cc1C | 13.5% | 19.7% | 12.9% | 0.95% | 20.5% | 31.4%
32 | CC/C(=C(/CC)c1ccc(OP(=O)(Cl)N(CCCl)CCCl)cc1)c1ccc(OP(=O)(Cl)N(CCCl)CCCl)cc1 (stereo not given) | -2.35% | -18% | -8.3% | -1.9% | -2.45% | 37.5%
33 | O.[Cr+3].[NH2-].[NH2-].[NH2-].[NH2-].[NH2-].[O-][Cl+3]([O-])([O-])O | 16.6% | 6.85% | -0.4% | 9.75% | 3.85% | -18.1%
34 | Nc1cc([N+](=O)[O-])cc([N+](=O)[O-])c1 | -6.6% | -9.3% | 30.1% | 4.9% | 2.5% | 41.3%
35 | CCC(=O)c1ccc(OC)c(OC)c1 | 7% | -1.3% | -0.15% | -2.85% | 15.7% | 1.75%
36 | N#CCC(=O)c1ccccc1 | 3.3% | 29.9% | -0.25% | -20.7% | -10.9% | 1.4%
37 | ClCCN(CCCl)c1ccc(CCCCN2CCCCC2)cc1 | 20.2% | 23.2% | 21.2% | 14.2% | 19.2% | 47%
38 | COc1ccc([N+](=O)[O-])cc1 | 23.6% | -5.8% | 12.6% | 20.9% | 1.1% | -20.9%
39 | CC(Cl)CN(CC(C)Cl)C(=O)Oc1ccc(CC(N)C(=O)O)cc1 (stereo not given) | 31.1% | 0.7% | 25.4% | -20.6% | -0.1% | 20.3%
40 | Cc1cc[n+](C)c(Cc2ccccc2)c1C | -26.7% | -11.1% | -8.9% | -26.1% | -22% | -28.9%

Source: PubChem BioAssay (NCI)
